Source: PubChem BioAssay
CHX counter: Cycloheximide Counterscreen for Small Molecule Inhibitors of Shiga Toxin; cell reporter, cycloheximide protein synthesis inhibition counterscreen; max response, %; hit rate 12% among 300,000; AID 2314, 2010; in the data active = max response mostly above about 13%, no sharp cut-off; inactive = mostly below about 14%; also: read at 38.3 µM for the half of the compounds with a filed dose
AmpC inh detg: qHTS Inhibitors of AmpC Beta-Lactamase (assay with detergent); P00811; Potency, µM (highest dose often 114 µM), hits mostly inhibitors; AmpC hydrolysis of nitrocefin, absorbance 480 nm, 0.01% Triton; hit rate 0.041% among 370,000; also: nearly all actives have a fitted effect of over 25% in size
Target sequence (P00811 whole entry, looked up): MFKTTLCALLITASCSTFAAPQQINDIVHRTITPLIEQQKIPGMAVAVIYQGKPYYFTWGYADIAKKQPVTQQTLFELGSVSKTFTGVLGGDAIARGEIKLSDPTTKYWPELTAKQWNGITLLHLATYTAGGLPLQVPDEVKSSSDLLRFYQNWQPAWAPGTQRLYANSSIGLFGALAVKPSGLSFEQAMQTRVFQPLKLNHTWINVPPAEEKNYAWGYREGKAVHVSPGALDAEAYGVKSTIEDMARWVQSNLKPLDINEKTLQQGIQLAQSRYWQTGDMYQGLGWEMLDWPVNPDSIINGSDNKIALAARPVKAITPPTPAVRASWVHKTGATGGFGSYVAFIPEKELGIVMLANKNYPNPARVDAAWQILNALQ
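AmpC (5.3 nM in the dispensed reagent) in 20 mM phosphate pH 7.0 with 0.01% (detergent screen) or 0.0001% Triton X-100 was preincubated with compounds for 15 min at room temperature. Nitrocefin was then added from an 800 uM solution, and hydrolysis was followed at 480 nm.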
AmpC inh no detg: qHTS Inhibitors of AmpC Beta-Lactamase (assay without detergent); Potency, µM (titrated, usually from 57.1 µM), hits mostly inhibitors; hit rate 0.52% among 330,000; AID 485341, 2010; AmpC nitrocefin hydrolysis, absorbance 480 nm, 0.0001% Triton; also: nearly all actives have a fitted effect of over 20% in size
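20 mM phosphate pH 7.0 + 0.01% (detergent screen) or 0.0001% Triton X-100; 5.3 nM AmpC reagent; cpd preinc 15 min RT; nitrocefin (800 uM stock) to start; A480 q20 s × 4 min; Activity was normalised to no-enzyme and no-compound control wells.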
SARS PLP yeast: qHTS of Yeast-based Assay for SARS-CoV PLP; S. cerevisiae expressing SARS-CoV PLpro, growth rescue; Potency, µM (series often up to 32.9 µM), hits mostly activators; hit rate 0.19% among 330,000; AID 485353, 2010; calls by dose curve; also: nearly all actives have a fitted effect of over 55% in size
Shiga toxin inh: A qHTS for Small Molecule Inhibitors of Shiga Toxin. Vero cells, Shiga toxin protein synthesis inhibition reporter. inhibition, % at 38.7 µM. hit rate 9.2% among 290,000. AID 2315, 2010; in the data active = inhibition mostly above about 28%, no sharp cut-off; inactive = mostly below about 43%
AMA1 RON2 block: qHTS for Inhibitors of AMA1-RON; Towards Development of Antimalarial Drug Lead: Primary Screen; Potency, µM (top dose mostly 58.2 µM), hits mostly inhibitors; AID 720542, 2013; AlphaScreen AMA1-biotinylated RON2 peptide binding; hit rate 0.2% among 360,000; also: nearly all actives have a fitted effect of over 45% in size
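AMA1 (3D7) with his tag at 25 nM final met compounds first, then biotinylated RON2 peptide at 25 nM; detection used donor plus acceptor beads, 10 µg/mL apiece, read by AlphaScreen after 30 min at room temperature.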
A number is an active result; . = inactive; ? = inconclusive; / = not tested or not shown; + = active, no number; [ ] = another dose, or the depositor's remark. This is one part of a sample in which hits are shown more often than they occur. Unless noted, calls follow the shape of the dose curve; as a rule, active = well fitted curve in the direction sought with a large enough effect; inconclusive = small, poorly fitted or top-dose-only effect, or another doubt; inactive = no such curve, though single readings can be large; an effect the other way counts as inactive or inconclusive.

SMILES	CHX counter	AmpC inh detg	AmpC inh no detg	SARS PLP yeast	Shiga toxin inh	AMA1 RON2 block
O=C(CCCSc1nc2ccccc2[nH]1)NC1=NCCS1	.	.	.	.	.	.
CC(C)(C)CC(=O)O/N=C(\N)c1ccccn1	40.1	.	.	.	.	.
Cc1oc2c(c1C(=O)Nc1cccc3ccccc13)CCCC2	.	.	.	.	.	.
O=C(N/N=C/c1ccccn1)c1cccs1	38	.	.	.	76	.
CC(C)CC(NC(=O)c1ccc(Cl)cc1)C(=O)O (centres undefined)	.	?	.	.	.	.
O=C(Nc1ccc(Br)cc1)c1ccccc1Br	55.3	.	.	.	89.8	.
COc1ccc(OCCOC(=O)c2cccs2)cc1	33	.	.	.	77	.
COc1ccccc1N1CCN(C2=NS(=O)(=O)c3ccccc32)CC1	12	?	.	.	.	.
COc1cccc(NC(=O)CN2CCc3ccccc3C2)c1	17.3	.	.	.	.	.
O=C(CSc1nnc(NC(=O)c2ccc(F)cc2)s1)NCc1ccco1	29	.	.	.	45	.
O=C(NCc1ccc2c(c1)OCO2)c1cccs1	.	?	.	.	.	?
Cc1ccsc1/C=N/NC(=O)Cc1cccn1C	21	?	.	.	.	.
COC(=O)CCS(=O)(=O)c1ccc(Cl)cc1	.	.	.	.	.	.
Fc1cccc(Cl)c1CSc1nnc(CNc2ccccc2)o1	17	.	.	.	.	.
O=C(Nc1ccon1)c1cnc2sccn2c1=O	.	.	.	.	.	.
O=C(Nc1nc2ccc3ccccc3c2s1)c1ccc(N2CCCCC2)c([N+](=O)[O-])c1	.	.	.	.	.	.
C1CN(c2nc3nonc3nc2N2CCSCC2)CCO1	.	.	.	.	.	.
Cc1cc(/C=C(\C#N)C(=O)NCc2cccs2)c(C)[nH]1	16	.	.	.	.	.
CC(=O)Nc1ccc(NC(=O)CSc2cn(CC(=O)N3CCOCC3)c3ccccc23)cc1	.	.	.	.	.	.
CCCCNC(=O)c1onc(CSc2ccc(OC)cc2)c1C(=O)O	.	?	.	.	.	.
CN(CC(=O)Nc1ccc(Cl)c(C(F)(F)F)c1)C(=O)c1cccc2cccnc12	/	?	.	.	/	.
CCOCCCn1c(SCc2nc3ccccc3s2)nc2ccccc2c1=O	87	.	.	.	101	.
Cc1ccc(C)c(C(=O)COc2ccc(C)nc2[N+](=O)[O-])c1	.	.	.	.	.	.
O=C(O)c1ccccc1C(=O)NNc1cccc(Cl)n1	48.8	.	.	.	97.5	.
Cc1ccc(-c2csc(C3C(N)=NC(S)=C(C#N)C34CCCCC4)n2)cc1 (centres undefined)	.	.	.	.	.	.
SMILES	CHX counter	AmpC inh detg	AmpC inh no detg	SARS PLP yeast	Shiga toxin inh	AMA1 RON2 block
O=c1[nH]c(CSc2ccccn2)nc2c1oc1ccccc12	49	.	.	.	91	.
COC(=O)CC1C(=O)NCCN1C(=S)Nc1cccc(C(F)(F)F)c1 (centres undefined)	.	?	.	.	.	.
CC1(C)O[C@@H]2[C@H](O1)[C@@H](CO)O[C@H]2n1cnc2c(=O)[nH]cnc21	/	.	.	.	/	.
O=C(/C=C/c1ccco1)NC(=S)Nc1ccccc1N1CCOCC1	.	.	.	.	.	.
COc1ccc(NC(=O)COC(=O)Cc2c(F)cccc2Cl)cc1	45	?	.[11.4 µM]	.	33	.
CCOc1ccc(C(=O)CSc2nnc(C3CC3)n2C)cc1	14.0	?	.	.	37.3	.
COC(=O)C1=C(c2ccccc2)C[C@@H]2CC[C@H]1N2C(=O)NCC1CC1	/	/	/	/	/	.
CCc1ccc(C(=O)N/N=C(\C)c2ccncc2)s1	37	.	.	.	70	.
COc1ccccc1C1=NCc2nnc(C)n2-c2ccc(Cl)cc21	.	?	.	.	.	.
COc1cc(-c2nnc(SC/C=C/c3ccccc3)n2N)cc(OC)c1OC	.	.	.	.	.	.
CC(C)CN(C(=O)CSc1ccc2c(c1)OCCO2)c1c(N)n(CC(C)C)c(=O)[nH]c1=O	/	.	.	.	/	.
COCCN(Cc1nc(-c2ccc(-c3ccccc3)cc2)oc1C)C(C)C	31.0	?	.	.	38.2	.
COc1ccc(-c2oc3ccccc3c(=O)c2OCC(=O)O)cc1	.	.	.[2.29 µM]	.	.	.
COc1ccc(B(O)O)c(CN2CCN(C(=O)OC(C)(C)C)CC2)c1	/	/	/	/	/	.
COc1ccccc1NC(=S)Nc1ccc2cn[nH]c2c1	16	.	.	.	47	.
Cn1cc(/C=C2\SC(=O)NC2=S)c2ccccc21	.	.	.	.	.	.
O=C(Nc1nc(-c2cccs2)cs1)c1cccc(S(=O)(=O)N2CCCCC2)c1	18	.	.	.	.	?
C=CCNC(=O)C1CCN(c2cnccn2)CC1	.	.	.	.	.	.
O=S1(=O)C[C@@H](N2CCN(c3ccccc3)CC2)[C@H](COCc2ccccc2)N1	/	/	/	/	/	.
NC(=O)c1ccccc1N/C=C/C(=O)c1ccc(Cl)cc1Cl	33	.	.	.	72	.
Cc1ccc(-c2nnc(SCc3ccccc3C#N)o2)cc1	/	.	/	/	/	/
CC(C)Sc1nnc(NC(=O)CCc2ccccc2)s1	.	.	.	.	.	.
COc1ccc(/C=N/OC(=O)Nc2ccccc2)cc1[N+](=O)[O-]	33.4	.	.	.	+	.
CC1CCC(NC(=O)CNC(=O)c2cccs2)CC1 (centres undefined)	45	.	.	.	116	.
COc1cccc(/C=N/NC(=O)c2cnn(-c3ccccc3)c2N)c1	46	.	.	.	72	.
Cc1cc(C(=O)COC(=O)CNC(=O)c2ccc(Cl)c(Cl)c2)c(C)n1Cc1ccco1	.	.	.	.	.	.
O=C(O)/C=C/C(=O)Nc1ccc(Cl)c(C(=O)O)c1	19	.	.	.	51	.
COc1cccc(NC(=O)CSc2nnc(-c3cc(C)n(-c4ccccc4)c3C)o2)c1	48.3	.	.	.	101.2	.
